Common to all, as to assay: qHTS profiling for inhibitors of Plasmodium falciparum proliferation (AID 504749); note: nearly all actives have a fitted effect of over 60% in size
Common to all, as to details: P. falciparum in erythrocytes, SYBR Green DNA, 72 h; series mostly up to 28.7 µM
On the technique in general: Quantitative high-throughput screening tests each substance at several concentrations.

One test has as its system 3D7. In a few lines: (§1)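 SYBR Green fluorescence of parasite DNA, read after lysis and overnight dark incubation, measured growth over 72 h in erythrocyte culture at 0.3% parasitemia and 2.5% hematocrit. Data normalised to DMSO and 0.29 uM artemisinin, with plate-drift correction.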
The next test deals with 7G8. In a few lines: as §1
The subject of another test is CP192. The method in brief:
as §1

A further test deals with CP201. In a few lines:
as §1

Another test deals with CP215. The method in brief:
as §1

For a further test, the system named is CP237. In a few lines: as §1
A further test concerns CP262. The method in brief:
as §1

The test system of a further test is CP266. In a few lines: as §1
The subject of the next test is CP315. In a few lines:
as §1

Another test concerns CP325. The method in brief:
as §1

The test system of another test is DIV14. The method in brief: as §1
A further test has as its system DIV17. The method in brief: as §1
The test system of a further test is Dd2. In a few lines: as §1
The next test has as its system FAB9. The method in brief: as §1
Another test concerns GB4. In a few lines: as §1
In a further test the test system is HB3. The method in brief: as §1
In a further test the test system is ICS. In a few lines:
as §1

In another test the test system is P94_40. The method in brief:
as §1

A further test deals with PC49. In a few lines: as §1
For another test, the system named is TAB165. The method in brief: as §1

Molecules are shown by their SMILES. Results filed as inconclusive are left out. Active and inactive are the calls of the source. Calls come from the whole dose curve; as a rule, active = well fitted inhibition curve with a large enough effect; inconclusive = small, poorly fitted or top-dose-only effect; inactive = flat fitted curve, though single readings scatter.
Potency is the fitted concentration of half-maximal effect.

As to `CCOC(=O)C(CCc1ccccc1)NC1CCc2ccccc2N(CC(=O)O)C1=O` (stereo not given), the Potency result in the test with 3D7, with CP192, in the test with CP201, with CP215, with CP262 and in the test on CP266 was “inactive” each time. The Potency result in the test on CP315, with CP325, with FAB9, in the test with HB3, in the test on P94_40 and with PC49 was “inactive” in each case. In addition, the Potency in the test on 7G8 was 7.94 µM (active); in the test with CP237, 10 µM (active); in the test with DIV14, 7.57 µM (active); in the test on DIV17, 10.7 µM (active); in the test on Dd2 it was 11.2 µM (active); with GB4 it was 15.1 µM (active). For the same compound, the Potency is 6.31 µM (active) with ICS and 11.2 µM (active) in the test with TAB165.

Consider `C[C@@H](C(=O)O)c1ccc(-c2ccccc2)c(F)c1`, for which the Potency entry with 3D7, in the test with 7G8, in the test on CP192, with CP201, in the test with CP215 and in the test with CP237 was “inactive” throughout. Moreover, the Potency entry in the test with CP262, with CP266, in the test on CP315, with CP325, in the test with DIV14 and in the test on DIV17 was “inactive” in each case. Besides, the Potency entry in the test with Dd2, in the test with FAB9, in the test on GB4, with HB3, in the test with ICS and in the test on P94_40 was “inactive” in each case. In addition, the Potency entry in the test with PC49 and in the test with TAB165 was “inactive” in each case.
